Bioassay records deposited in PubChem by National Center for Advancing Translational Sciences (NCATS).
A selection: hits, their analogues and other compounds. The true share with any hit is near 11%.
ALDH1A1 inh = qHTS Assay for Inhibitors of Aldehyde Dehydrogenase 1 (ALDH1A1); Purified ALDH1A1, NADH fluorescence, propionaldehyde substrate; Potency, µM (top dose mostly 75.3 µM), for inactives: at the top dose activity, negative = inhibition, hits mostly inhibitors; actives 7.3% (n = 220,000);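 note: potency is the fitted concentration of half-maximal effect; plate controls were no enzyme wells and a reference inhibitor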
IMPase Li inh = qHTS Assay for Identifying the Cell-Membrane Permeable IMPase Inhibitors: Potentiation with Lithium; actives 0.35% (n = 210,000); AID 1457, 2008; Potency, µM (doses to about 59.4 µM), for inactives: top-dose activity, negative = IMPase inhibition, usual class: inhibitors; CHO-M1 cells, IP1 TR-FRET (IP-One), carbachol + lithium; active = well fitted curve in the direction sought with a large enough effect; inconclusive = small, poorly fitted or top-dose-only effect, or another doubt; inactive = no such curve, though single readings can be large; an effect the other way counts as inactive or inconclusive;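 note: IP1 builds up when IMPase is blocked and the TR-FRET signal falls; potency is the fitted concentration of half-maximal effect; plate controls were basal vehicle for no effect and high inhibitor control for full effect; nearly all actives have a fitted effect of over 50% in size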
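Steps: plate 2000 CHO-M1 cells per well and culture 16–30 h; add compound and lithium; incubate 30 min, 37C; add d2-IP1 tracer and Eu cryptate anti-IP1 antibody in lysis buffer; read after 10 min at room temperature.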
NPSR antag = qHTS Assay for Antagonists of the Neuropeptide S Receptor: cAMP Signal Transduction; Q6W5P4; CHO-NPSR cells, cAMP TR-FRET, antagonist mode; Potency, µM (titrated, usually from 38.3 µM), inactives show at the highest dose activity change, negative = inhibition, most hits filed as inhibitors; actives 1% (n = 220,000); AID 1461, 2008; active = well fitted curve in the direction sought with a large enough effect; inconclusive = small, poorly fitted or top-dose-only effect, or another doubt; inactive = no such curve, though single readings can be large; an effect the other way counts as inactive or inconclusive; note: potency is the fitted concentration of half-maximal effect; nearly all actives have a fitted effect of over 50% in size
Target sequence (Q6W5P4 whole entry, looked up): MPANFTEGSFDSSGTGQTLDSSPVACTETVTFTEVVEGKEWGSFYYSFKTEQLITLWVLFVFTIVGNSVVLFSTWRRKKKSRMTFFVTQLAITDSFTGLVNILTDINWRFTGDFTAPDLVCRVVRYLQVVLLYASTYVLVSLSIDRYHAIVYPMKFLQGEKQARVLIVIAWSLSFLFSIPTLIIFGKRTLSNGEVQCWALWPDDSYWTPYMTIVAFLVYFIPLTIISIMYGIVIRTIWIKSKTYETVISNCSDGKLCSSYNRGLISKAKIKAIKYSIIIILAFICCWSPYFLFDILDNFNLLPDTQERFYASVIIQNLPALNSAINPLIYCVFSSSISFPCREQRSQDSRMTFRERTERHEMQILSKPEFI
HPGD inh = qHTS Assay for Inhibitors of HPGD (15-Hydroxyprostaglandin Dehydrogenase); 15-hydroxyprostaglandin dehydrogenase [NAD(+)] (Homo sapiens), P15428; purified HPGD, NADH fluorescence kinetic, PGE2 substrate; Potency, µM, inactives show at the highest dose activity change, negative = inhibition, actives largely listed as inhibitors; actives 4.3% (n = 150,000); AID 894, 2007; note: potency is the fitted concentration of half-maximal effect
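NADH formation kinetics: reaction with 30 uM PGE2 and 1 mM NAD+ (final), 20 nM enzyme, Tris-HCl pH 8 with Tween 20, after 15 min compound preincubation at room temperature. Fluorescence change, last versus first of five reads.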
PNC inhibitor = High Content Assay for Compounds that inhibit the Assembly of the Perinucleolar Compartment; PC3M PTB-GFP, PNC prevalence imaging, 16 h; active compounds read low; activity change (PNC), negative = inhibition, % at 10 µM; actives 3.1% (n = 140,000); AID 2417, 2010;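 active = readout at or below -70, meaning at least 70% loss of cells showing the perinucleolar compartment, a nuclear body marking cancer cells; inconclusive = readout between -30 and a set limit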;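 note: plate controls were DMSO wells for no effect and camptothecin positive control wells for full effect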
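Read-out is percentage of cells bearing a perinucleolar compartment, from automated 20x imaging of fixed, Hoechst-stained PC3M PTB-GFP cells. Cells were seeded 4 h, then exposed 16 h to compound (23 nl of library stock) in duplicate plates.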
IMPase inh = qHTS Assay for Identifying the Cell-Membrane Permeable IMPase Inhibitors; Inositol monophosphatase 1 (Rattus norvegicus), P97697; CHO-M1 cells, IP1 accumulation, HTRF TR-FRET ratio; inhibition (IP1 accumulation), % at 46.1 µM; 120,000 tested, under 10 active; active = well fitted curve in the direction sought with a large enough effect in the signal ratio, not every such curve was filed as active; inconclusive = small, poorly fitted or top-dose-only effect, or a change in a side signal; inactive = no such curve, though single readings can be large or run the other way; the % refers to the signal ratio;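 note: cells stimulated with carbachol in lithium chloride buffer; plate controls were DMSO basal wells for no effect and reference inhibitor wells for full effect; higher means more IMPase inhibition seen as more IP1 and lower FRET ratio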
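Cellular IMPase inhibition is scored as a rise in cytosolic IP1, detected by competitive TR-FRET between d2-labelled IP1 and a europium anti-IP1 antibody. M1-expressing CHO cells were stimulated with carbachol for 30 min at 37C, with lithium (50 mM LiCl) present in the buffer.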
Active calls of the source: *; ? = inconclusive; . = no result given; ! = not confirmed by another sample; [ ] = dose if it differs, or a comment. Unless noted, calls come from the whole dose curve; as a rule, active = well fitted inhibition curve with a large enough effect (not every such curve was filed as active); inconclusive = small, poorly fitted or top-dose-only effect, or another doubt; inactive = no such curve, though single readings can be large or run the other way. Unless noted, % is set by controls: 0 for no effect and ±100 for the full control effect.

SMILES | ALDH1A1 inh | IMPase Li inh | NPSR antag | HPGD inh | PNC inhibitor | IMPase inh
O=[N+]([O-])c1ccccc1O | 16% | 12% | . | -1% | . | .
O=[N+]([O-])C(Br)Br | 1.4µM* | 4% | . | ? | . | .
Cc1ccc(C)c(OCC(=O)N2CCCN(C)CC2)c1 | 1% | 1% | 28% | -1% | -112* | 4
COc1cccc(Oc2c(C)oc3cc(OC(=O)N(C)C)ccc3c2=O)c1 | 22µM* | ? | -18%[46.1 µM] | -18% | 1 | 3
CC1=[N+]([O-])C2(N)CCc3nonc3C2(O)C1 (stereo unspecified) | 7.1µM* | 7%[38.3 µM] | ? | -10% | 25 | 0
CN1/C(=C\C=C\C2=[N+](C)c3ccc4ccccc4c3C2(C)C)C(C)(C)c2ccccc21 | 20µM* | -18%[38.3 µM] | 7.9µM* | -2% | 1 | -9
O=C(Nc1ccccc1)N1CCCC2(CCN(C(=O)Oc3ccccc3)CC2)C1 | 3% | 19% | . | -3% | . | .
CCCCCCN=C(C)c1c(O)n(Cc2ccccc2)c(=O)[nH]c1=O | 7% | 22%[38.3 µM] | 11%[46.1 µM] | -26% | -111* | -2
Cc1cc(NC(=O)CCl)no1 | 13µM* | 6% | 33% | . | . | .
CCN1C[C@]2(C)CC[C@H](OC)[C@@]34[C@@H]2[C@H](OC(C)=O)[C@]2(OCO[C@@]25C[C@@H](OC)[C@@H]2C[C@@]3(O)[C@H]5[C@@H]2OC)[C@H]14 | -2%[20.9 µM] | 0% | . | -5% | . | -1[20.6 µM]
CNc1ccc2oc(C[C@H]3O[C@@]4(CC[C@H]3C)O[C@H]([C@H](C)C(=O)c3ccc[nH]3)[C@H](C)C[C@H]4C)nc2c1C(=O)O | ? | -14% | 7.9µM* | ? | . | .
Cc1cc(/C=C2\C(=O)NC(=O)N(Cc3ccccc3Cl)C2=O)c(C)n1-c1ccc(C(=O)O)cc1 | ? | -1% | -4% | . | . | .
CCOC(=O)CC(NC(=O)C(Cc1ccc(N(CCCl)CCCl)cc1)NC(C)=O)C(=O)OCC (stereo unspecified) | 25µM* | 16% | 2% | . | . | .
CC(C)CNC(=O)c1c(N)n(Cc2ccco2)c2nc3ccccc3nc12 | ? | 35%[38.3 µM] | 10µM* | 10% | 0 | -5
C=CC1CC=CCC1 (stereo unspecified) | 22µM* | -15% | . | -10% | . | .
Cc1cc(/C=C2\C(=O)NC(=O)N(Cc3ccccc3)C2=O)c(C)n1-c1ccc(Cl)c(C(=O)O)c1 | ? | 1% | 3% | 18µM* | -2 | .
O=C(N1CCOCC1)N1CCN(C(c2ccccc2)c2ccccc2)CC1 | ? | -6%[38.3 µM] | -11%[46.1 µM] | -7% | 106 | 1
Cn1c(=O)n(CC(=O)N2CCC3(CC2)OCCO3)c(=O)c2ccccc21 | -5% | 21%[38.3 µM] | 0%[46.1 µM] | -19% | 60 | -3
Cc1cc(NC(=O)COC(=O)c2c(C)nn(Cc3ccccc3Cl)c2Cl)no1 | 11% | 12%[38.3 µM] | -11%[46.1 µM] | -5% | 37 | -1
CCCOc1ccc(N2C(=O)CC(N3CC=C(c4ccccc4)CC3)C2=O)cc1 (stereo unspecified) | 10µM* | 2% | 3% | . | . | .
CCC1(c2ccccc2)C(=O)N(COC)C(=O)N(COC)C1=O | 10% | -10%[38.3 µM] | -8%[46.1 µM] | -12% | ? | 0
COc1cccc(C(=O)C2CCCN(C3CCOCC3)C2)c1 (stereo unspecified) | 0% | 28% | -22% | . | . | .
COc1ccc(/C=C/C(=O)c2c(O)n(CCC3=CCCCC3)c(=O)[nH]c2=O)cc1 | ? | -2% | ? | -8% | -25 | -4
Cc1ccc(OCC(=O)N2CCN(Cc3ccc(F)cc3)CC2)cc1 | . | . | . | . | . | 14
Cc1ccccc1-n1c(C)cc(/C=C2/C(=O)NC(=O)N(Cc3ccco3)C2=O)c1C | 3.5µM* | 21% | -1% | -18% | 23 | 9
CCCCNC(=O)NC(C(N)=O)P(=O)(OCC)OCC (stereo unspecified) | . | . | 13% | . | . | .
CCCNC(=O)c1c(N)n(Cc2ccco2)c2nc3ccccc3nc12 | ? | 19%[38.3 µM] | ? | ? | -4 | -4
Cc1ccc2c(c1)C1CN(C)CCC1N2C(=O)c1ccc(Br)o1 (stereo unspecified) | 22µM* | 50%[38.3 µM] | 8%[46.1 µM] | -16% | -17 | -1
